Screening results from PubChem.
Most compounds without a hit are left out; they make up all but 10% or so of the library.
Luciferase inh: inhibitors of firefly (Photinus pyralis) luciferase | P08659 | AID 1347043 | Potency, µM (top dose mostly 115 µM), actives largely listed as inhibitors | hit rate 2.5% among 76,000 | purified P. pyralis luciferase, luminescence, biochemical; also: nearly all actives have a fitted effect of over 65% in size
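Inhibitors were tested against purified firefly luciferase in a biochemical, low-substrate format (both substrates at 10uM) and luminescence measured with a CCD imager.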
hNpr1 antagonist: antagonists of human natriuretic peptide receptor Npr1; P16066; HEK293 hNpr1 GloSensor cGMP, ANP-stimulated luminescence; Potency, µM (top dose mostly 46.3 µM), without a hit: at the highest dose activity change, negative = inhibition, usual class: inhibitors; hit rate 1.6% among 76,000; AID 1347048; calls by dose curve; also: nearly all actives have a fitted effect of over 60% in size
Target sequence (P16066 whole entry, looked up): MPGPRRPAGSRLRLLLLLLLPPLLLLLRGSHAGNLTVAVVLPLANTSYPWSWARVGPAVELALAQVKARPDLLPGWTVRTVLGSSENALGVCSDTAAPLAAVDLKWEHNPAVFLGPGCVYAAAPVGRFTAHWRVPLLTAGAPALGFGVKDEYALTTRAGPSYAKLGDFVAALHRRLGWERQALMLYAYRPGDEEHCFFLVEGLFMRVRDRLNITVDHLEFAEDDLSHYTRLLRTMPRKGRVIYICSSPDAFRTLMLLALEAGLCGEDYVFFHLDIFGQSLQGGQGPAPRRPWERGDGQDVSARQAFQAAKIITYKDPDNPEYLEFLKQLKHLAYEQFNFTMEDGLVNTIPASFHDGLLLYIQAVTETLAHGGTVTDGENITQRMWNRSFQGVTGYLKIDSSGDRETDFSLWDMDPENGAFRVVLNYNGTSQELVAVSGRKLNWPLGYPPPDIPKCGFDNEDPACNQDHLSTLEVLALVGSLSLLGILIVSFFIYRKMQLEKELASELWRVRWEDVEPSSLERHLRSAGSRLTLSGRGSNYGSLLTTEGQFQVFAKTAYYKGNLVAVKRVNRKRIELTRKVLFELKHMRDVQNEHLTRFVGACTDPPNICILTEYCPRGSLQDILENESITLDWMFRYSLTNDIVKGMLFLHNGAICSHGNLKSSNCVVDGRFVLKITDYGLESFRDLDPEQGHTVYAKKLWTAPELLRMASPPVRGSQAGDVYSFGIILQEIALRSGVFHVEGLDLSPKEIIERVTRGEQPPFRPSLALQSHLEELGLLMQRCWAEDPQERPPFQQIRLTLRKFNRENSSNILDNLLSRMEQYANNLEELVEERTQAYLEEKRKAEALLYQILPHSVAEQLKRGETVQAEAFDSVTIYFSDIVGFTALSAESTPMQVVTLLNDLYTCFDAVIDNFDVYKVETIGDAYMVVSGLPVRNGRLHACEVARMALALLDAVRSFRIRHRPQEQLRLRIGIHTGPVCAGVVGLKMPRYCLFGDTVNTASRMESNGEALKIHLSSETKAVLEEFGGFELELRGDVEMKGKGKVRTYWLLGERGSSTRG
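HEK293 cells stably expressing human Npr1 and cGMP GloSensor pGS-40F, loaded 2 h with 2% GloSensor reagent, given compound 30 min at room temperature. Luminescence read before and 20 min after 0.1 nM hNppA.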
HEK cytotox: kills HEK 293 cells | Potency, µM (highest dose often 115 µM), for the others: top-dose activity change, negative = cytotoxicity, usual class: inhibitors | HEK 293 viability, ATP luminescence (CellTiter-Glo), 48-72 h | hit rate 6.6% among 94,000; also: nearly all actives have a fitted effect of over 60% in size
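HEK 293 seeded at 250 cells/well receive compound via pintool. After 48 or 72 hr at 37 degree Celsius, 5% CO2 and 95% humidity, CellTiter-Glo is dispensed and luminescence read following 10 min at room temperature.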
GPT2 inh: blocks human glutamate pyruvate transaminase 2. hit rate 0.25% among 100,000. Q8TD30. Recombinant GPT2, coupled pyruvate oxidase/HRP Amplex Red fluorescence. Potency, µM (doses to about 57.7 µM), for the others: at the top dose activity change, negative = inhibition, actives largely listed as inhibitors; also: nearly all actives have a fitted effect of over 60% in size
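Recombinant GPT2 (10ng/uL) with 250uM a-KG and 2mM L-alanine, 30 min at room temperature, in HEPES pH 7.5 buffer. Pyruvate detected by pyruvate oxidase/HRP/Amplex Red fluorescence after 30 min in the dark; AOA (50uM) as positive control.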
NIH3T3 tox: NIH 3T3 cell cytotoxicity; AID 1345082; Potency, µM (top dose mostly 96.7 µM), without a hit: at the highest dose activity change, negative = cytotoxicity, hits mostly inhibitors; NIH 3T3 viability, CellTiter-Glo ATP luminescence, 48-72 h; hit rate 4.3% among 94,000; also: nearly all actives have a fitted effect of over 55% in size
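Cytotoxicity was measured by CellTiter-Glo ATP luminescence after 48 or 72 h compound exposure at 37 °C. Mouse NIH 3T3 fibroblasts were seeded at 400 cells/well and dosed by 23 nL pin transfer.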
* marks the source's active call; other numbers are inactive results; [ ] = another dose, or the depositor's remark. Unless noted, calls follow the shape of the dose curve; as a rule, active = well fitted curve in the direction sought with a large enough effect; inconclusive = small, poorly fitted or top-dose-only effect, or another doubt; inactive = no such curve, though single readings can be large; an effect the other way counts as inactive or inconclusive. % is scaled to controls: 0 for no effect and ±100 for the full control effect; potency is read from the fitted curve at half-maximal effect.

Screening CCC1=C(C(=O)OC)C(c2ccc(C)cc2C)N2C(CC(=O)Nc3ccc(OC)cc3)=CSC2=N1 (stereo not given) returned Luciferase inh inactive, hNpr1 antagonist -24.0%, HEK cytotox 44.7µM*, GPT2 inh -12.7% and NIH3T3 tox inconclusive.
`COCCN(C)C(=O)c1cn2cc(-c3cccc(Cl)c3)n(CC3CC3)c(=O)c2n1` gave Luciferase inh inactive, hNpr1 antagonist 0.1%, HEK cytotox -19.9%, GPT2 inh -5.5% and NIH3T3 tox inconclusive.
C[C@@H](NC(=O)C1CCCCC1)c1c(-c2ccc(F)cc2)noc1C(=O)O was read as Luciferase inh inactive, hNpr1 antagonist -1.4%[70.6 µM], HEK cytotox -6.6%[172 µM], GPT2 inh -2.3%[88.5 µM] and NIH3T3 tox 39.8µM*.
`Cc1cccc(-c2noc([C@@H]3Cc4nc[nH]c4CN3C(=O)NC3CCCCC3)n2)c1` gave Luciferase inh 39.8µM*, hNpr1 antagonist -4.7%[70.6 µM], HEK cytotox inconclusive, GPT2 inh inactive and NIH3T3 tox 70.8µM*.
`O=C(C1=NOC2CN(C(=O)C3CC3)CC12)N1CCCC1` (stereo not given) gave HEK cytotox 1.6%[172 µM], GPT2 inh -7.4%[88.5 µM] and NIH3T3 tox 4.7%[138 µM].
`O=C(NC1CCCN(c2ccc3nnc(-c4ccccc4)n3n2)C1)c1ccc(Cl)nc1` (stereo not given) gave HEK cytotox 28.2µM* and NIH3T3 tox inconclusive.
For Cc1ccc(-n2c(C3CCN(C(=O)c4ccc5cc[nH]c5c4)CC3)n[nH]c2=O)cc1 the results were Luciferase inh inactive, hNpr1 antagonist 1.5%, HEK cytotox 9.6%, GPT2 inh -1.9% and NIH3T3 tox 31.6µM*.
`O=C(c1ccncc1)N1CCCC(n2cc(-c3nc(-c4ccccc4)no3)nn2)C1` (stereo not given) gave Luciferase inh inconclusive, hNpr1 antagonist -29.3%, HEK cytotox -29.7%, GPT2 inh inactive and NIH3T3 tox inconclusive.
For O=C(Nc1ccccc1)N1Cc2[nH]cnc2C[C@H]1c1nc(-c2ccc3c(c2)OCO3)no1 the results were Luciferase inh inconclusive, hNpr1 antagonist -11.1%[70.6 µM], HEK cytotox -26.1%[172 µM], GPT2 inh -5.8%[88.5 µM] and NIH3T3 tox inconclusive.
CC1=C[C@@H](CNCc2cccnc2)[C@H](C(C)C)C[C@H]1Cc1nnc(-c2ccccc2F)o1 was read as Luciferase inh inactive, hNpr1 antagonist -10.5%[70.6 µM], HEK cytotox inconclusive, GPT2 inh -8.1%[88.5 µM] and NIH3T3 tox -24.8%[138 µM].
`CC(=O)Nc1ccc(NC[C@@H]2C=C(C)[C@H](Cc3nnc(C)o3)C[C@H]2C(C)C)cn1` gave Luciferase inh inactive, hNpr1 antagonist -0.6%[70.6 µM], HEK cytotox 112µM*, GPT2 inh inactive and NIH3T3 tox -14.0%[174 µM].
Screening O=C(NCCn1cccc1-c1nc(-c2ccc3c(c2)OCO3)no1)C1(c2ccccc2)CC1 returned Luciferase inh 20µM*, hNpr1 antagonist -14.3%, HEK cytotox 44.7µM*, GPT2 inh inactive and NIH3T3 tox inconclusive.
CCn1c(C)c(CN2CCc3nc(N4CCN(C)CC4)[nH]c(=O)c3CC2)c2ccccc21 was read as Luciferase inh inactive, hNpr1 antagonist 4.2%, HEK cytotox -11.0%, GPT2 inh inactive and NIH3T3 tox -26.6%.
CNC(=O)CCn1ncc2cc(OC3CCc4cccc(-c5cnn(C)c5)c43)ccc21 (stereo not given) was read as Luciferase inh inactive, hNpr1 antagonist 1.3%[70.6 µM], HEK cytotox 50.1µM*, GPT2 inh -26.3%[88.5 µM] and NIH3T3 tox inconclusive.
`O=C(NC1CCN(c2cn[nH]c(=O)c2)CC1)C1CCCCC1` gave Luciferase inh inactive, hNpr1 antagonist -0.1%, HEK cytotox -14.3%, GPT2 inh 3.6% and NIH3T3 tox -8.7%.
For CCCC(NC(=O)c1ccc(C#N)cc1)c1ccccc1 (stereo not given) the results were Luciferase inh inactive, hNpr1 antagonist -3.7%, HEK cytotox -17.4%, GPT2 inh -58.8% and NIH3T3 tox -30.2%.
Screening Cn1ncc2c(C(=O)NCc3ccc(C(F)(F)F)cc3)cc(-c3ccc(F)cc3)nc21 returned HEK cytotox inconclusive and NIH3T3 tox 22.4µM*.
`CCOCC1(C)COc2ccc(C(=O)N(C)Cc3ccccc3)cc2N1` (stereo not given) gave Luciferase inh inactive, hNpr1 antagonist 3.2%[70.6 µM], HEK cytotox inconclusive, GPT2 inh inactive and NIH3T3 tox inconclusive.
`CN(Cc1nc2ccc(Cl)cc2[nH]1)C(=O)c1ccc2nccn2c1` gave Luciferase inh inactive, hNpr1 antagonist -1.2%, HEK cytotox -1.7%, GPT2 inh inactive and NIH3T3 tox inconclusive.
For Cc1nn(-c2ccccc2)c(Oc2ccccc2F)c1CCC(=O)NCc1ccco1 the results were Luciferase inh inactive, hNpr1 antagonist inconclusive, HEK cytotox 44.7µM*, GPT2 inh inactive and NIH3T3 tox inconclusive.
For CN1C[C@@H](NS(=O)(=O)c2ccccc2)C[C@H]1c1nc(-c2ccc(F)cc2)no1 the results were Luciferase inh inconclusive, hNpr1 antagonist -22.2%[70.6 µM], HEK cytotox 100µM*, GPT2 inh 3.1%[88.5 µM] and NIH3T3 tox inconclusive.
For Cc1ccc(S(=O)(=O)N2CCN(C3CCN(CCc4ccccc4)C3=O)CC2)cc1 (stereo not given) the results were Luciferase inh inactive, hNpr1 antagonist -0.7%, HEK cytotox inconclusive, GPT2 inh inactive and NIH3T3 tox -11.2%.
COc1ccc(C(=O)N2CCOCCNC(=O)CC2)c(OC)n1 was read as Luciferase inh inactive, hNpr1 antagonist 4.0%, HEK cytotox -5.3%, GPT2 inh inactive and NIH3T3 tox -4.2%.
COc1ccc2cc(C3CN(C(=O)c4ccc(C)cc4OC)CCO3)ccc2c1 (stereo not given) was read as Luciferase inh 22.4µM*, hNpr1 antagonist inconclusive, HEK cytotox 22.4µM*, GPT2 inh -11.9%[11.5 µM] and NIH3T3 tox 44.7µM*.
For O=C(c1ccsc1)N1CCN(c2cc(-c3ccc(Cl)cc3)[nH]n2)CC1 the results were Luciferase inh inactive, hNpr1 antagonist -25.7%, HEK cytotox inconclusive, GPT2 inh inactive and NIH3T3 tox 25.1µM*.
For CN1CC[C@H](c2nc3ccc(C(F)(F)F)cc3[nH]2)C1 the results were Luciferase inh inconclusive, hNpr1 antagonist -11.9%[70.6 µM], HEK cytotox 112µM*, GPT2 inh -19.3%[88.5 µM] and NIH3T3 tox inconclusive.
